Source: PubChem BioAssay (National Center for Advancing Translational Sciences (NCATS))
Luc counter = counter-screen: inhibitors of Kinase-Glo firefly luciferase; Q27757; Kinase-Glo luciferase, ATP luminescence, 8 min; Potency, µM (top dose mostly 38.3 µM), without a hit: at the top dose activity change, negative = inhibition, usual class: inhibitors; 0.28% of 200,000 active; AID 1379; also: % is scaled to controls: 0 for no effect and ±100 for the full control effect; nearly all actives have a fitted effect of over 60% in size
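Recombinant Kinase-Glo luciferase, 10 uM ATP (linear range), luciferin; imidazole pH 7.2 / KCl / MgCl2 / Tween / BSA buffer; 8 min RT; luminescence.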
NPC1 promoter act = NPC1 promoter activation; Huh7 NPC1 promoter luciferase reporter, 24 h; Potency, µM (doses to about 9.22 µM), for inactives: at the top dose activation, usual class: activators; 2.4% of 320,000 active; also: % of control where 0% means no effect; nearly all actives have a fitted effect of over 60% in size
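NPC1 promoter–luciferase Huh7 cells; 24 h compound; luminescence.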
FLuc counter = counter-screen for miR-21 project: firefly luciferase inhibitors or activators; purified FLuc, Km substrates, luminescence inhibition; Potency, µM (highest dose often 57.5 µM), for the others: at the top dose activity change, negative = inhibition, actives largely listed as inhibitors; 6.9% of 360,000 active;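 also: plate controls were vehicle for no effect and reference inhibitor for full effect; nearly all actives have a fitted effect of over 55% in size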
Target sequence (P08659 whole entry, looked up): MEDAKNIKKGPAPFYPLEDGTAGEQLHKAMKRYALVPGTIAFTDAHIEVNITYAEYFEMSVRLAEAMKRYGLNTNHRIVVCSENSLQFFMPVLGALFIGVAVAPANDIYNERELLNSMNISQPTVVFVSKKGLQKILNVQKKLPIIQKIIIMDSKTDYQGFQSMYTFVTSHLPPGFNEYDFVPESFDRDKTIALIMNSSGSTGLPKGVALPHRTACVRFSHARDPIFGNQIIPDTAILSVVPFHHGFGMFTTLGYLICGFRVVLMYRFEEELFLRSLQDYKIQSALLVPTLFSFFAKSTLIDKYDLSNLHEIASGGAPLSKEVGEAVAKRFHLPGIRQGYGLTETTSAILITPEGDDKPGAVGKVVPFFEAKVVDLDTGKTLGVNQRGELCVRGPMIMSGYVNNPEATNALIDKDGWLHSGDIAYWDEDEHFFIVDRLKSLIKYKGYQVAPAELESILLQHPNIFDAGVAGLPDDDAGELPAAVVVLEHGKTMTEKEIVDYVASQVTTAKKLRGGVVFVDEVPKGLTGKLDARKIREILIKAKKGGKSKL
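Purified P. pyralis luciferase, 10 nM final, with Km-level 10 uM D-luciferin and 10 uM ATP in 50 mM Tris acetate pH 7.5, 10 mM Mg acetate, 0.01% Tween-20, 0.05% BSA; 6-point qHTS titration about 60 µM downward; luminescence read.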
ELG1 genotoxic = inducers of genotoxicity in HEK293T ELG1-luciferase cells; Potency, µM (doses to about 46 µM), inactives show at the top dose activity change, positive = activation, actives largely listed as activators; 1.3% of 330,000 active; HEK293T ELG1-luciferase reporter, luminescence, 16 h; AID 504466; also: % of control where 0% means no effect; nearly all actives have a fitted effect of over 60% in size
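HEK293T cells expressing luciferase-tagged ELG1 were treated with compound or DMSO for 16 hr at 37°C. Luciferase activity was then read after 30 min with ONE-Glo at room temperature; rising signal flags genetic stress.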
SMN2 splice enh = increases expression of the SMN2 splice variant; Potency, µM (doses to about 46.1 µM), without a hit: at the top dose activity change, positive = activation, usual class: activators; 2.8% of 210,000 active; HEK293 SMN2-luciferase splicing reporter, luminescence, 30-36 h; AID 1458; also: % of control where 0% means no effect; nearly all actives have a fitted effect of over 55% in size
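qHTS luciferase splicing reporter: luminescence rises when SMN2 exon 7 is included in transfected HEK293 cells. Compound exposure lasted 30-36 h at 37C, with 4.5 mM final sodium butyrate as control, followed by a ONE-Glo read.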
Rab9 prom act = activates the Rab9 promoter. Huh7 Rab9 promoter-luciferase reporter, luminescence, 24 h. Potency, µM (series often up to 9.22 µM), for inactives: top-dose activation, negative = inhibition, actives largely listed as activators. 2.8% of 320,000 active; also: % of control where 0% means no effect; nearly all actives have a fitted effect of over 60% in size
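Luminescence from Amplite-detected luciferase (10 minutes, ambient) reports Rab9 promoter activation. Before that, stable Rab9-luciferase Huh7 cells (1500/well, reduced-serum OP-MEM I plus 10% FBS) were exposed to compound for 24 hours at 37C.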
Starred values were filed as active, the others as inactive; u = inconclusive; x = not tested or not shown; [ ] = dose if it differs, or a comment. Only some compounds are listed: those with a hit (about 7.4% of all), similar ones and a draw of the others. Calls follow the shape of the dose curve; as a rule, active = well fitted curve in the direction sought with a large enough effect; inconclusive = small, poorly fitted or top-dose-only effect, or another doubt; inactive = no such curve, though single readings can be large; an effect the other way counts as inactive or inconclusive. Potency is read from the fitted curve at half-maximal effect.

SMILES	Luc counter	NPC1 promoter act	FLuc counter	ELG1 genotoxic	SMN2 splice enh	Rab9 prom act
C=COCCNC(=O)Nc1ccc(Cl)c(Cl)c1	3%	u	17µM*	-3%	27%	u
Oc1ccccc1C(Sc1nc2ccccc2s1)Sc1nc2ccccc2s1	-4%[7.66 µM]	x	x	x	12%[9.22 µM]	x
O=C(OCC(=O)c1ccc[nH]1)c1ccc2ccccc2n1	-1%	-1%	u	5%	6%	-5%
O=C(c1ccccc1)c1ccc(Cn2cc(-c3ccccc3)nn2)cc1	x	-11%	13µM*	u	x	-16%
O=C(Nc1ccc2c(c1)OCO2)N1CCN(c2ccc(F)cc2)CC1	0%	u	24µM*	13%	22%	u
C/C(=N\Nc1cc(C)nc(-c2ccccc2O)n1)c1ccccc1O	x	0%	15µM*	-14%	x	-2%
CCc1cccc(NC(=O)CN(C)S(=O)(=O)c2ccc3c(c2)n(C)c(=O)c(=O)n3C)c1	x	x	3%	x	-5%	x
CCN(CC)C(=O)C1CCCN(c2ncnc3c2cnn3-c2cccc(C)c2)C1 (stereo not given)	-4%	-3%	u	u	-18%	-7%
O=C1CCC=C1C(O)CCc1ccccc1 (stereo not given)	0%	x	x	x	6%	x
CCOC(=O)c1cnc(-c2ccccc2)nc1N1CCOCC1	9%	-4%	-2%	-10%	2%	-6%
Cc1cccc(NC(=O)c2onc3c2CCCC3)n1	4.5µM*	0.5µM*	0.76µM*	0.92µM*	x	0.4µM*
Cc1occc1C(=O)Nc1ccccc1C(=O)O	-2%	12%	27µM*	u	-3%	16%
Cc1c(C(=O)Nc2cc(F)cc(F)c2)cnn1-c1ccccc1	x	1.3µM*	7.6µM*	u	x	2.5µM*
Cc1cc2c(=O)oc(-c3ccc(F)cc3)nc2s1	-3%	-6%	0%	-10%	x	-6%
COc1ccc(CN(C)CC(=O)NC(=O)Nc2ccccc2F)cc1	x	-1%	x	-1%	x	14%
CCOC(=O)C(=O)Nc1ccc(F)cc1	-7%	7%	-11%	-4%	4%	-1%
O=C(CSc1nnc(NC(=O)NC2CCCCC2)s1)Nc1ccccc1F	x	x	3µM*	x	x	x
Cc1ccc(-c2noc(CNC(=O)c3ccc(C(C)(C)C)cc3)n2)cc1	x	x	-19%	x	3%	x
O=C(O)C[C@H](Sc1ccccc1)c1ccccc1	-3%[7.66 µM]	x	x	x	-17%[9.22 µM]	x
CC1=NN(c2ccccc2)C(=O)/C1=C\c1cc(C)n(C)c1C	x	14%	7.6µM*	-7%	x	4%
CC1=NC(=O)C(N=Nc2cccc(O)c2)N1c1ccccc1 (stereo not given)	-3%	-6%	6.7µM*	15µM*	-11%	7%
Cc1cc(C(=O)COC(=O)c2ccccc2O)c(C)n1Cc1cccs1	u	-23%	0.085µM*	-11%	x	-40%
COC(=O)c1ccc2c(=O)[nH]c(CCl)nc2c1	-3%	-11%	-12%	-10%	-7%	-1%
CC(=O)Nc1ccc(C(=O)OCc2ccccc2Br)cc1	1%	7%	u	15%	9%	u
Cc1ccc(OCc2cc(C(=O)NC(C)Cc3cnccn3)no2)cc1C (stereo not given)	x	-5%	-21%	0%	x	4%
SMILES	Luc counter	NPC1 promoter act	FLuc counter	ELG1 genotoxic	SMN2 splice enh	Rab9 prom act
Cc1ccc(C(=O)Nc2cccnc2)cc1S(=O)(=O)N1CCCCC1	0%	-1%	-15%	-5%	-7%	-3%
Cc1ccc(C2CC(=O)Oc3c(C(C)C)ccc(C)c32)cc1 (stereo not given)	0%[39.9 µM]	x	x	x	x	x
COC(=O)c1ccc(NC(=O)C(=O)N2CCN(C(=S)Nc3cccc(OC)c3)CC2)cc1	0%	-1%	-7%	-3%	-25%	-6%
Fc1ccc(-n2nnc(-c3cnc4ccccc4c3)n2)cc1	x	u	0.13µM*	0.23µM*	x	0.1µM*
CC1CCc2c(sc(NC(=O)c3nc4ncccn4n3)c2C#N)C1 (stereo not given)	x	3.2µM*	7.6µM*	u	x	4.5µM*
O=c1c2[nH]c3ccc(F)cc3c2ncn1C1CCCCC1	-2%	u	-11%	14%	7%	4µM*
CCOc1ccc(CNC(=O)C2CCN(c3nnc(-n4c(C)ccc4C)s3)CC2)cc1	x	x	-11%	x	-10%	x
C(=N\n1cnnc1)/c1cn(-c2cccs2)nc1-c1ccccc1	-19%	14%	7.6µM*	u	u	8%
O=C(Nc1cccc(NC(=O)c2cccnc2)c1)c1cccnc1	-2%	3%	-9%	-13%	-16%	2%
Cc1ccc(Nc2nc(CSc3nnnn3-c3ccccc3)cs2)cc1	-1%	x	17µM*	x	-9%	x
Cc1ccccc1C1CC(=O)Oc2cc(C)c(Cl)c(C)c21 (stereo not given)	0%[39.9 µM]	x	x	x	x	x
C[C@@H]1CCCC(CC(=O)O)(CC(=O)O)C1	-2%[7.66 µM]	x	x	x	-12%[9.22 µM]	x
NC(=O)c1ccc2nc(NC(=O)c3ccc(N)cc3)sc2c1	-4%	u	3µM*	16%	u	u
Clc1ccc(-c2cn3cccnc3n2)cc1Cl	-3%	u	17µM*	u	u	u
CC(/C=C1\SC(=S)N(CCCC(=O)Nc2ccc(C(=O)O)cc2)C1=O)=C\c1ccccc1	2%	17%	13µM*	16%	-4%	28%
CC(=O)N1c2ccccc2CC1C(=O)N1CCN(c2cccc(Cl)c2)CC1 (stereo not given)	x	x	-3%	x	x	x
